From the supplement of paper PMC11018630 come the findings set out here.

Where a name gives a salt, the structure may show the parent alone. ± gives the standard deviation of the averaged measurements. The full ranking holds about 1,100 compounds; the median of “day of extracellular matrix detachment from plate” is about 16, and the lowest 2% start at about 10. The full list was thinned out, with the lowest values kept by preference.

In this experiment the test system is RDEB dermal fibroblasts EB71. Description: day of extracellular matrix detachment from plate (days); higher = delayed detachment (less fibrotic matrix). The following applies: compound concentration: 10 uM.
Regarding `O[C@H]1[C@H](O)[C@@H](O)[C@H](O)[C@@H](O)[C@H]1O` [i-Inositol], the “day of extracellular matrix detachment from plate” value (“day” for short) turned out to be 13.
For `CS(=O)(=O)c1ccc(C(=O)Nc2ccc(Cl)c(-c3ccccn3)c2)c(Cl)c1` [Vismodegib (GDC-0449)] the value was 14.3 ± 1.1.
To `COc1cccc(-c2ccc(NC(=O)C3=C(C(=O)O)CCC3)c(F)c2)c1` [Vidofludimus] belongs 16.3 ± 1.1.
`CCOc1cc([C@@H](CS(C)(=O)=O)N2C(=O)c3cccc(NC(C)=O)c3C2=O)ccc1OC`: the “day” value was 12.7 ± 2.9.
To `O=C1CC[C@@H](C(=O)N2CSC[C@H]2C(=O)O)N1` [Pidotimod] belongs 15.3 ± 2.3; to `NC[C@H](O)c1ccc(O)c(O)c1` [Noradrenaline bitartrate monohydrate], 16.7 ± 2.3; to `CNC[C@H](O)c1ccc(O)c(O)c1` [Epinephrine HCl], 16.3 ± 4.
To `CC(C)NCC(O)c1ccc(O)c(O)c1` (configuration not stated) [Isoprenaline HCl] belongs 11 ± 1.7; to `CC(C)(C)NCC(O)c1ccc(O)c(CO)c1` (configuration not stated) [Salbutamol Sulfate], 19; to `CNC[C@H](O)c1cccc(O)c1` [Phenylephrine HCl], 12.
To `CNC[C@H](O)c1ccc(O)c(O)c1` [Epinephrine Bitartrate] belongs 9.
Turning to `CNC[C@@H](O)c1ccc(O)c(O)c1` [L-Adrenaline], the “day” value worked out at 10 ± 1.7.
For `O=C(/C=C/C=C/c1ccc2c(c1)OCO2)N1CCCCC1` [Piperine] the value was 11 ± 1.7; for `Cc1ccsc1C(=CCCN1CCC[C@@H](C(=O)O)C1)c1sccc1C` [Tiagabine], 17; for `Cc1ccsc1C(=CCCN1CCC[C@@H](C(=O)O)C1)c1sccc1C` [Tiagabine hydrochloride], 17.2 ± 2.
Regarding `Cc1c(-c2ccnn2C)cc(C(=O)NCc2ccc(S(C)(=O)=O)cn2)c(=O)n1-c1cccc(C(F)(F)F)c1` [Alvelestat (AZD9668)], the “day” value was determined as 13.7 ± 1.1.
Consider `CCCNS(=O)(=O)Nc1ncnc(OCCOc2ncc(Br)cn2)c1-c1ccc(Br)cc1` [Macitentan], for which the “day” value amounted to 9.67 ± 1.1.
For `O=C(O)c1cc(=O)c2ccccc2o1` [Chromocarb] the value was 13; for `OCC(O)CN1CCN(c2ccccc2)CC1` (configuration not stated) [Dropropizine], 15; for `C=C1CC[C@H](O)C/C1=C/C=C1\CCC[C@]2(C)[C@@H]([C@H](C)/C=C/[C@H](C)C(C)C)CC[C@@H]12` [Vitamin D2], 18.
As for `CC(=O)/N=c1/sc(S(N)(=O)=O)nn1C` [Methazolamide], the “day” value came out at 18.
For the compound `O=C1C(O)=C([C@H]2CC[C@H](c3ccc(Cl)cc3)CC2)C(=O)c2ccccc21` [Atovaquone], the “day” value turned out to be 18.
`CC[C@H](Nc1ncnc2[nH]cnc12)c1nc2cccc(F)c2c(=O)n1-c1ccccc1` [CAL-101 (Idelalisib, GS-1101)]: the “day” value is 22.3 ± 1.1.
To `O=C([O-])C(O)[C@H](O)[C@@H](O)[C@H](O)[C@H](O)CO.O=C([O-])C(O)[C@H](O)[C@@H](O)[C@H](O)[C@H](O)CO.[Ca+2]` (some centres not stated) [Calcium Gluceptate] belongs 18; to `S=c1[nH]cnc2nc[nH]c12` [Mercaptopurine (6-MP)], 15 ± 1.7.
In the case of `O=c1[nH]c(=O)n([C@H]2C[C@H](O)[C@@H](CO)O2)cc1I` [Idoxuridine], the “day” value was found to be 23.
Turning to `COc1cc(OC)c(C(=O)CCCN2CCCC2)c(OC)c1` [Buflomedil HCl], the “day” value stood at 20 ± 1.7.
